Screening data from PubChem BioAssay.
MazEF act = activators of E. coli MazEF toxin-antitoxin RNase; FAM/BHQ RNA-DNA oligo cleavage fluorescence, 5 h; activation, % at 20 µM; 0.32% of 350,000 active; AID 504720; in the data active = activation above about 50%
Target sequence (P0AE70 whole entry, looked up): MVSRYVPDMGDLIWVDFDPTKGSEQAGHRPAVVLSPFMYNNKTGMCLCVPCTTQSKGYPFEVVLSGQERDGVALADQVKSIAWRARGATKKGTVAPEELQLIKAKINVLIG
CCHF vOTU inh-1 = CCHFV vOTU protease inhibition; inhibition, % at 11.5 µM; 0.55% of 370,000 active; Pep-AMC fluorescence; AID 651958; note: 0% = vehicle wells with enzyme and 100% = no enzyme wells
3CLpro inhibitor = SARS-CoV 3CLpro protease inhibition; P0C6X7; recombinant SARS-CoV 3CLpro, quenched FRET peptide cleavage; inhibition, % at 6 µM; 0.14% of 290,000 active; in the data active = inhibition above about 12%
DUSP3 inh = blocks human VHR1 dual specificity phosphatase. P51452. recombinant VHR phosphatase, pNPP absorbance. inhibition, % at 13.3 µM. 0.52% of 290,000 active. AID 1654; in the data active = inhibition above about 50%
Target sequence (P51452 whole entry, looked up): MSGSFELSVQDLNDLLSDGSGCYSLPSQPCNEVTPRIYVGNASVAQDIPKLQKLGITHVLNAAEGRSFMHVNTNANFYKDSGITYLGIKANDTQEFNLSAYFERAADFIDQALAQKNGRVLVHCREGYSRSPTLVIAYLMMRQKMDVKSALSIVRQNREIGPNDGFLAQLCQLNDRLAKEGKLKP
BJeLR lethal = BJeLR cell viability loss | BJeLR (HRASV12) viability, CellTiter-Glo ATP luminescence, 48 h | inhibition, % (no concentration beside the values) | 0.17% of 300,000 active; in the data active = inhibition above about 50%
CCHF vOTU inh-2 = CCHFV vOTU protease inhibition, confirmation; shares compounds with CCHF vOTU inh-1; Recombinant CCHFV vOTU, Pep-AMC fluorescence; inhibition, % at 11.5 µM; 17% of 1,900 active
* marks the source's active call; other numbers are inactive results; . = no result shown. An excerpt weighted towards active compounds, which were near 1.4% of everything screened. Cut-off read from the data, not from the text of the source, unless noted: active = inhibition above about 30%; inactive = the rest.

SMILES	MazEF act	CCHF vOTU inh-1	3CLpro inhibitor	DUSP3 inh	BJeLR lethal	CCHF vOTU inh-2
O=C1CC(N2CCOCC2)=NC(=O)N1c1ccc(Br)cc1	.	-9	.	.	.	.
O=S(=O)(c1ccc(Cl)s1)N1CCC(c2cn3ccccc3n2)CC1	.	-17	.	.	.	.
O=C(Nc1cccc(OC(F)(F)F)c1)C1Cc2c(-c3ccccc3Oc3ccccc3)ccnc2O1 (stereo not drawn)	.	30*	.	.	.	-5
CC(=O)c1ccc(OCC(O)COc2ccc(C(C)=O)cc2)cc1	-2	-13	-7	30	-3	.
CCc1ccc(NC(=O)C(C)OC(=O)c2cc(=O)[nH]c3ccc(S(=O)(=O)Nc4ccc(F)cc4)cc23)cc1 (stereo not drawn)	25	-12	0	26	-10	.
COc1ccc(C)cc1-n1cnc2sc(C)c(C)c2c1=O	2	30*	.	.	.	-22
COc1cc(Cc2nccc3cc(OC)c(OC)cc23)c(S(=O)(=O)O)cc1OC	8	71*	-1	10	12	-13
O=C(O)/C=C/c1ccc(S(=O)(=O)Nc2ccc3[nH]c(=O)[nH]c3c2)cc1	-4	33*	-8	17	-12	-4
COC(=O)[C@H]1C[C@@]2(N3CCCCC3)c3ccccc3N[C@H]2N1S(=O)(=O)c1ccc([N+](=O)[O-])cc1	.	1	.	.	.	.
C/C(=C\C(=O)c1ccccc1)Nc1ccc(O)cc1	-5	76*	7	-6	-6	-3
COc1cc(/C=C2\C(=O)N(CCC#N)N=C2C)ccc1OCC(=O)Nc1ccccc1	4	18	0	-5	3	.
CC(C)[C@@H]1NC(=O)[C@H]2C[C@@]3(C)c4ccccc4N[C@H]3N2C1=O	.	-3	.	.	.	.
O=C(NN=C1C2CC3CC(C2)CC1C3)c1ccncc1	0	-10	1	14	20	.
COc1cccc(Cn2cc(COC(=O)NCCc3c[nH]c4ccccc34)nn2)c1	.	1	.	.	.	.
CCOC(=O)c1cccc(NC(=O)CN(C)S(=O)(=O)c2ccc(Cl)s2)c1	.	-6	.	.	.	.
O=C(c1ccco1)[C@@H]1[C@@H]2C(=O)N(c3ccc(F)cc3)C(=O)[C@@H]2C2c3ccccc3C=CN21 (stereo partly drawn)	.	86*	-7	25	3	40*
O=C(C1CC1)C1(C(=O)N2CCOCC2)CC(c2ccccn2)=NO1 (stereo not drawn)	.	6	.	.	.	.
CC(=O)N1CCc2c(sc(NC(=O)C3CC3)c2-c2nc3ccccc3s2)C1	-78	50*	-1	16	5	-20
Cc1ccc([C@@H]2CC=C(C(=O)O)[C@H](c3ccc(C(C)(C)C)cc3)N2S(=O)(=O)c2ccc(C)cc2)cc1	2	42*	.	.	.	19
C=CCN1[C@@H](C)COc2cc(N3CCSCC3)ccc2S1(=O)=O	.	13	.	.	.	.
C=CCN1C(=O)[C@@H](CC(=O)NCCCOC)[C@]2(C(=O)OC)CCCCC=C12	.	-4	.	.	.	.
CC(=O)Oc1ccc(/C=C2/C(=O)N(c3ccccc3)N=C2C)cc1	3	103*	1	4	-6	-12
CCOC(=O)C1(CCc2ccccc2)CCN(C(=O)c2occc2C)CC1	-2	32*	0	5	-7	-8
CC(C)C[C@H](NC(=O)c1[nH]cnc1C(=O)Nc1ccccc1)C(=O)OC(C)(C)C	2	30*	.	15	7	16
COc1ccc(NC(=O)COC(=O)c2cc(SC)ccc2Cl)c(OC)c1	-23	30*	-9	13	-3	-13
CC1CCN(c2ccc(/C=N\Nc3nncn3N)cc2[N+](=O)[O-])CC1	6	88*	-3	7	.	12
COc1ccc(C(O)c2nc(-c3ccoc3)cs2)cc1 (stereo not drawn)	.	30*	.	.	.	-20
O=C(c1cncnc1)N1CCC(n2nnc3ncccc32)CC1	.	-3	.	.	.	.
COc1ccc(/C=C2/C(=O)N(c3ccccc3)N=C2C)cc1OC	15	93*	5	-12	15	-20
CN(CC(=O)Nc1ccc(F)c(F)c1F)c1ncnc2sccc12	2	-10	3	16	5	.
